# High-throughput results deposited in PubChem BioAssay by National Center for Advancing Translational Sciences (NCATS).
# Most compounds without a hit are left out; they make up all but 2.4% or so of the library.
# Pol eta inh-1 = blocks human DNA polymerase eta activity. recombinant Pol eta, fluorescent DNA replication assay. 390,000 compounds, 1.2% hits. AID 588591. Potency, µM (series often up to 114 µM), for inactives: at the highest dose activity change, negative = inhibition, most hits filed as inhibitors; further: on the % scale 0 is the no-effect control and ±100 the full control effect
#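 Fluorescent replication assay: 50 nM final substrate added after a 15 min room-temperature compound preincubation with 10 nM enzyme. Signal taken at 0 min and again at 10 min.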
# Pol kappa inh-1 = blocks human DNA polymerase kappa activity; Q9UBT6; purified Pol kappa, fluorescent DNA synthesis assay, 10 min; Potency, µM (series often up to 107 µM), without a hit: at the highest dose activity, negative = inhibition, most hits filed as inhibitors; AID 588579; 400,000 compounds, 0.53% hits; further: on the % scale 0 is the no-effect control and ±100 the full control effect
# Target sequence (Q9UBT6 whole entry, looked up): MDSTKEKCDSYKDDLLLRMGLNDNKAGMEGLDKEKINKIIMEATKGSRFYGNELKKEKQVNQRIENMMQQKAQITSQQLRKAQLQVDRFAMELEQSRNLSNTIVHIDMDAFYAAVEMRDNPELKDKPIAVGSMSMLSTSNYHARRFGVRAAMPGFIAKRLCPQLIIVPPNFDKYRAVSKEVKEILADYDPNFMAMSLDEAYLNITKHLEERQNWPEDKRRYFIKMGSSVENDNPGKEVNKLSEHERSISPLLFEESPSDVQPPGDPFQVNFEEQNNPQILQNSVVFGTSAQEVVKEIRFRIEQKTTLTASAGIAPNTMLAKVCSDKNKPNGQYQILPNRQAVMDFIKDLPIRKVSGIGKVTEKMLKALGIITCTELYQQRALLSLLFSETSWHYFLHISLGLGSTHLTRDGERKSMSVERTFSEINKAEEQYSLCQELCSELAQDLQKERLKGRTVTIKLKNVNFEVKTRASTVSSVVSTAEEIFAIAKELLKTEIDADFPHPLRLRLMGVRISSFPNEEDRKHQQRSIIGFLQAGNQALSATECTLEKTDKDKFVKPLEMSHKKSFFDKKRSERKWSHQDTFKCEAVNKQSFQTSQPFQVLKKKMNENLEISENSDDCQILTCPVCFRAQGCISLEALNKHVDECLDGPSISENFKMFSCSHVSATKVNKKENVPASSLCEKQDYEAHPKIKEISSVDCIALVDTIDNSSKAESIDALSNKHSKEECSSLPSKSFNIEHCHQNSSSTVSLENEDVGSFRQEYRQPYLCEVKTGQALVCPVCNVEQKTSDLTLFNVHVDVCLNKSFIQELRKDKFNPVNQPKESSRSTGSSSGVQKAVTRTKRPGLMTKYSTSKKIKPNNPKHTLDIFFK
#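 10 nM Pol kappa was preincubated with compounds for 15 min at room temperature. Reaction started with 50 nM (final) substrate. Fluorescence read kinetically at 0 and 10 min.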
# POLI inh = inhibitors of human DNA polymerase iota; Q9UNA4; Pol iota fluorescent replication assay, 10 min; Potency, µM (titrated, usually from 115 µM), for the others: top-dose activity, negative = inhibition, usual class: inhibitors; 390,000 compounds, 1% hits; AID 588590
#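 Pol iota at 10 nM preincubated 15 min with compounds at room temperature; reaction started with fluorescent substrate, 50 nM final. Fluorescence read kinetically at 0 and 10 min; buffer-only wells as negative control.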
# WRN helicase inh = blocks human WRN helicase; Q14191; WRN helicase unwinding, fluorescent forked duplex, kinetic; Potency, µM (series often up to 114 µM), for inactives: top-dose activity change, negative = inhibition, hits mostly inhibitors; 360,000 compounds, 0.46% hits; AID 651768; further: on the % scale 0 is the no-effect control and ±100 the full control effect; nearly all actives have a fitted effect of over 55% in size
#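 WRN at 20 nM final was preincubated with compound for 15 min at room temperature; reaction started with 100 nM forked duplex oligonucleotide carrying fluorophore and quencher plus 2 mM ATP (final). Unwinding followed kinetically by red fluorescence (ex 525/em 598 nm).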
# Pol beta inh = DNA polymerase beta (human) inhibition | Potency, µM (titrated, usually from 114 µM), for inactives: at the top dose activity change, negative = inhibition, most hits filed as inhibitors | Pol beta primer extension/strand displacement, fluorescence kinetic | 340,000 compounds, 1.3% hits; further: on the % scale 0 is the no-effect control and ±100 the full control effect
#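 10 nM enzyme + cpd, 15 min RT; start with substrate 50 nM final; read 0 min and after 10 min RT. Corrected, normalized data; 4-parameter Hill curve fit.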
# FEN1 inh = human FEN1 inhibition | AID 588795 | Potency, µM (doses to about 114 µM), for inactives: top-dose activity change, negative = inhibition, actives largely listed as inhibitors | P39748 | Recombinant FEN1 flap cleavage, fluorescence, 15 min | 390,000 compounds, 0.35% hits; further: on the % scale 0 is the no-effect control and ±100 the full control effect; nearly all actives have a fitted effect of over 65% in size
#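 With each library titrated from low to high concentration, compounds met 10 nM FEN1 for 15 min at room temperature before 50 nM substrate was added; readings at 0 and 15 min fed four-parameter Hill curve fits.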
# HEK293 tox = counter-screen for GALK inhibitors: HEK293 cell cytotoxicity. Potency, µM (top dose mostly 46.1 µM), for the others: at the top dose activity change, negative = cytotoxicity, hits mostly inhibitors. HEK-293 viability, ATP luminescence (CellTiter-Glo), 24/48 h. 170 compounds, 10% hits. shares compounds with Pol eta inh-1. AID 2547; further: on the % scale 0 is the no-effect control and ±100 the full control effect
# Pol kappa inh-2 = confirmation of human DNA polymerase kappa inhibitors; purified Pol-kappa, fluorescent strand-displacement substrate; Potency, µM, usual class: inhibitors; 920 compounds, 76% hits; shares compounds with Pol eta inh-1; AID 720501
# Pol eta inh-2 = confirmation of human DNA polymerase eta inhibitors; shares compounds with Pol eta inh-1; Pol eta primer extension, TAMRA/BHQ fluorescence, 10 min; Potency, µM, actives largely listed as inhibitors; 2,600 compounds, 64% hits; AID 720502
# * = called active by the depositor; ? = inconclusive; . = no result shown; [ ] = dose if it differs, or a comment. The call rests on the fitted dose curve; in most records, active means well fitted curve in the direction sought with a large enough effect; inconclusive means small, poorly fitted or top-dose-only effect, or another doubt; inactive means no such curve, though single readings can be large; an effect the other way counts as inactive or inconclusive. Potency means the concentration at half of the fitted maximal effect.
SMILES,Pol eta inh-1,Pol kappa inh-1,POLI inh,WRN helicase inh,Pol beta inh,FEN1 inh,Pol eta inh-2,others
Cc1nnc(NS(=O)(=O)c2ccc(N=Nc3ccc(N)nc3N)cc2)s1,20µM*,79µM*,16µM*,?,.,?,48*,
Cc1cc(/C=C2\C=Cc3ccccc32)cc(C)c1[N+](=O)[O-],.,-14%,-26%,.,.,-24%,.,
CCCCn1c(SCc2ccc(C(=O)OC)o2)nc2cc(S(N)(=O)=O)ccc21,-5%,-5%,4%,-11%[57.1 µM],0%,-15%,.,
CCN1C(=O)/C(=C\c2ccc(-c3ccc([N+](=O)[O-])cc3OC)o2)SC1=Nc1cccc(C(=O)O)c1,28µM*,-36%,?,-12%[11.6 µM],?,?,76*,
CC(C)(C)CC(C)(C)c1cc(Cc2cc(C(C)(C)CC(C)(C)C)cc(-n3nc4ccccc4n3)c2O)c(O)c(-n2nc3ccccc3n2)c1,.,-4%[19.4 µM],.,.,.,.,.,
CC(C(=O)N(C)C1CCS(=O)(=O)C1)N1C(=O)/C(=C/c2ccco2)SC1=S (stereo not drawn),22µM*,?,32µM*,-26%,?,?,76*,
CCOCCCNC(=O)c1cnc2sc(N3CCCCCC3)nn2c1=O,-18%,-1%,4%,.,14%,-6%,.,
O=C(O)c1ccccc1C(=O)c1ccc2oc(=O)[nH]c2c1,22µM*,?,?,-4%[11.6 µM],.,-1%,38*,Pol kappa inh-2=?
O=C(N=Nc1c(O)[nH]c2ccc([N+](=O)[O-])cc12)c1cc(-c2ccccc2Cl)nc2ccccc12,?,-12%[60.1 µM],?,-20%[11.6 µM],?,-3%,.,Pol kappa inh-2=?
Cc1cc(C)c2oc(C(=O)Nc3nc4ccc(Cl)cc4s3)cc(=O)c2c1,2%,7%,-5%,.,25%,-4%,.,
COc1ccc(-c2nc3nc(C)cc(Nc4cccc(C(F)(F)F)c4)n3n2)cc1,?,-7%,-17%,.,?,18%,.,Pol kappa inh-2=19*
O=C(Nc1nc(-c2ccco2)c(-c2ccco2)s1)c1c(F)cccc1Cl,?,?,-35%,-15%,.,-21%,.,
Cc1ccc(OCCC(=O)O)cc1,56µM*,?,?,2%,-1%,-7%,?,
O=C(O)c1ccc(COc2c(F)c(F)c(F)c(F)c2F)o1,22µM*,?,22µM*,-24%[57.1 µM],40µM*,-4%,76*,
O=C(CN1C(=O)S/C(=C\c2ccc(C(=O)O)cc2)C1=O)Nc1ccccc1,-3%,-8%,-19%,0%,-1%,19%,.,
COc1ccc2c(c1)c1c(c(=O)n(Cc3ccccc3)c(=O)n1Cc1ccccc1)n2C,-20%,1%,5%,.,2%,19%,.,
COC(=O)c1c(NC(=O)C2CC=CCC2C(=O)O)sc(C)c1C (stereo not drawn),-9%,5%,30%,-3%,5%,-8%,.,
COc1ccccc1-c1nn2c(-c3cc(C)[nH]n3)nnc2s1,.,11%,?,.,.,-13%,.,
O=c1c2cc3c(cc2n(Cc2ccc(F)cc2)c(=O)n1Cc1nc(-c2ccccc2)no1)OCO3,2%,-3%,10%,.,-1%,19%,.,
COc1ccc(-c2c(C(F)(F)F)[nH]n3c(=O)cc(-c4ccccc4)nc23)cc1,89µM*,-4%,-12%,-8%,12%,-31%,?,
Oc1ccc(NCc2ccc(OCc3ccccc3Cl)cc2)cc1,0%,?,18µM*,.,-7%,-18%,?,
Cc1c(C(=O)O)sc2nc(CSc3nnc(-c4ccc(F)cc4)n3C)[nH]c(=O)c12,35µM*,-30%,?,?,1%,-7%,?,
O=C(O)c1cccc(Cn2c(Cl)c(/C=N/NC(=O)c3ccccc3)sc2=O)c1,?,0%,8%,-8%,42%,6%,.,
Cc1ccc(S(=O)(=O)N2CCN(c3nc(-c4cccs4)nc4nc[nH]c34)CC2)cc1,.,11%,-4%,.,.,13%,.,
Cc1ccccc1-c1n[nH]c(=S)n1/N=C/C=C/c1ccco1,22µM*,18µM*,7.9µM*,?,-71%,16µM*,76*,
SMILES,Pol eta inh-1,Pol kappa inh-1,POLI inh,WRN helicase inh,Pol beta inh,FEN1 inh,Pol eta inh-2,others
CSc1nc(-c2ccco2)nn1C(=O)c1cccs1,-10%,-14%,?,11%,-24%,1%,.,
O=C1OC(c2ccc(Br)cc2)=N/C1=C\c1ccco1,-14%,-2%,35%,-21%,45%,-1%,.,
COC(=O)c1ccccc1NC(=O)COc1ccccc1C(=O)Nc1ccccc1,.,3%,13%,.,.,7%,.,
CCOC(=O)c1cc(C#N)c(SC(C(=O)N2CCCCC2)c2ccccc2)nc1C (stereo not drawn),.,-5%,?,.,.,?,.,
COc1ccc(-c2c(C)c3ccc(O)cc3oc2=O)cc1OC,-18%,-11%,28%,1%,-4%,16%,.,
CC(=O)NCCn1c(SCC(=O)NCc2ccco2)nc2ccccc2c1=O,-7%,-10%,3%,-6%,27%,-5%,.,
COc1ccc(C2=Nn3c(nnc3-c3ccccc3Cl)SC2)cc1OC1CCCC1,-4%,?,-29%,.,.,-20%,.,Pol kappa inh-2=17*
COc1ccc(C2CC(=O)N(Cc3cccc(C)c3)c3c2c(C)nn3-c2nc(C)cc(C)n2)c(OC)c1 (stereo not drawn),-20%,-10%,23%,.,-25%,-8%,.,
CN(C)CCCNC(=O)c1ccccn1,-6%,-6%,11%,7%,8%,-6%,.,
CCOC(=O)c1ccccc1NC(=O)c1ccc2c(SCC(=O)O)c3c(nc2c1)CCCC3,50µM*,-13%,-11%,-16%[11.6 µM],2%,-6%,76*,
NCCc1nc2cccnc2n1-c1ccccc1,-14%,-3%[60.1 µM],39%,.,7%,1%,.,
Nc1nc(Cl)nc2c1ncn2[C@@H]1O[C@H](COP(=O)(O)OP(=O)(O)OP(=O)(O)O)[C@H](O)[C@H]1O,-3%[57.1 µM],.,-3%[58.9 µM],.,-2%[57.1 µM],.,.,
COC(=O)c1ccc(C(=O)OC)c(NC(=O)c2ccc(-c3ccccc3)s2)c1,2%,-3%,23%,.,2%,13%,.,
COc1ccc(/C=C/c2ccc3ccccc3n2)c(OC)c1,.,-1%,11%,.,.,?,.,
